Drawing on PubChem BioAssay, this text covers growth inhibition, inhibition and outcome for 20 compounds.

A number with no mark means an inactive call. For some of these results: Potency and affinity values are given separately. Activity calls are given as the source filed them. Unless noted, no rule for the calls is given here.

The nature of assay [1]: antimalarial activity against Dd2 strain (AID 2302;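 active = growth inhibition above 50% at the single 2 µM test dose, taken to imply half-maximal potency below 2 µM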;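 also: 0% = DMSO untreated growth and 100% = chloroquine plus artemisinin killed control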). Particulars: P. falciparum Dd2 in RBCs, LDH growth readout, 72 h; at 2 µM; hits give high values.
The nature of assay [2]: HepG2 cytotoxicity, primary screen, cytotoxicity control for P. falciparum antimalarial project, cell-based, ATP luminescence (AID 2303;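 active = inhibition above 50%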;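 also: 0% = DMSO wells and 100% = digitonin-killed cells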). Particulars: HepG2 viability, 24-48 h, at 10 µM, hits give high values.
The target of assay [3] is L-lactate dehydrogenase (Plasmodium falciparum (isolate CDC / Honduras)) (UniProt Q27743). Briefly: PfLDH activity inhibition – cell lysate, 3D7 strain, counter-screen for P. falciparum growth inhibition project (AID 2304).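 Also: 0% = vehicle and 100% = reference inhibitor.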 The following applies: P. falciparum 3D7 crude extract, LDH APAD/NBT absorbance; at 2 µM; hits give high values.
Chain of L-lactate dehydrogenase (Plasmodium falciparum (isolate CDC / Honduras)) (Q27743 whole entry, looked up): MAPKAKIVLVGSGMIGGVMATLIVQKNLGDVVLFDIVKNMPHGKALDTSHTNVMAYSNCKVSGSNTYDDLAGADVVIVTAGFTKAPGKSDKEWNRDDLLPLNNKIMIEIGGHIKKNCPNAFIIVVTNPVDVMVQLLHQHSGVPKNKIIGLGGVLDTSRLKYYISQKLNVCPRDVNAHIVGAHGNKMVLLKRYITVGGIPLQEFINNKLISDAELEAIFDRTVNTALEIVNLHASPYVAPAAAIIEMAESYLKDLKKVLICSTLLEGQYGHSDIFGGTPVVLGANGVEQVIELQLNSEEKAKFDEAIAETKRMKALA
A short description of assay [4]: inhibition of 3D7 malaria parasite growth – strain 3D7 (AID 2306).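 Also: 0% = DMSO wells and 100% = chloroquine plus artemisinin control wells.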 The following applies: P. falciparum 3D7 erythrocytic growth, LDH absorbance, 72 h; at 2 µM; hits give high values.
Assay [5] deals with Calcium-dependent protein kinase 1 (Plasmodium falciparum (isolate 3D7)) (UniProt P62344). Briefly: PfCDPK1 kinase inhibitors, biochemical, TCAMS library (AID 1159585; cut-off not given, nearly all actives have IC50 up to about 0.98 µM;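 also: inhibitors leave more ATP so luminescence rises with inhibition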). Particulars: recombinant PfCDPK1, Kinase-Glo ATP depletion luminescence. (In general: Kinase-Glo reads ATP consumption through a luciferase reaction.)
Chain of Calcium-dependent protein kinase 1 (Plasmodium falciparum (isolate 3D7)) (P62344 whole entry, looked up): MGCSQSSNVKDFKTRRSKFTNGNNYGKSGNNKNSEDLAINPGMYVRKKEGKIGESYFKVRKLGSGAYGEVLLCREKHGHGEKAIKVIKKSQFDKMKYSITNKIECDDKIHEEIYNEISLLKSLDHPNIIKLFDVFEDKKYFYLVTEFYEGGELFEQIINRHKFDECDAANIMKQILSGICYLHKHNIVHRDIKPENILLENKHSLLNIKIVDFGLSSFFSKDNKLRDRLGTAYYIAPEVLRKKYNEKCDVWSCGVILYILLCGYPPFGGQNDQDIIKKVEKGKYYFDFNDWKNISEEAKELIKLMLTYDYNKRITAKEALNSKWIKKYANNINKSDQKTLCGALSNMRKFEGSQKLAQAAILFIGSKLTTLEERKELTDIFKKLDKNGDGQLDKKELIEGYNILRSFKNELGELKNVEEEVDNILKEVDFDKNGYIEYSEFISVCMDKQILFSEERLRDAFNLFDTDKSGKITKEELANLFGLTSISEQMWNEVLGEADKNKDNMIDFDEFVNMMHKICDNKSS
Assay [6] addresses Plasmodium falciparum protein kinase 6 (PK6, PF3D7_1337100) (UniProt Q8IDW1). Kind of assay: PfPK6 kinase inhibitors, biochemical, TCAMS library (AID 1159586). The following applies: recombinant PfPK6, Kinase-Glo ATP depletion luminescence.
Assay [7] concerns the target Protein kinase 7 (PK7), Plasmodium falciparum 3D7 (PF3D7_0213400) (UniProt Q7YTF7). Kind of assay: inhibition of Plasmodium PK7 catalytic activity – biochemical, TCAMS antimalarial set, Kinase-Glo luminescence (AID 1159587). The following applies: recombinant PfPK7, Kinase-Glo ATP depletion luminescence.
The target of assay [8] is Calcium-dependent protein kinase 4 (Plasmodium falciparum (isolate 3D7)) (UniProt Q8IBS5). Briefly: PfCDPK4 kinase inhibitors, biochemical, TCAMS library (AID 1159588; cut-off not given, nearly all actives have IC50 up to about 0.91 µM). Particulars: recombinant PfCDPK4, Kinase-Glo ATP depletion luminescence.
Chain of Calcium-dependent protein kinase 4 (Plasmodium falciparum (isolate 3D7)) (Q8IBS5 whole entry, looked up): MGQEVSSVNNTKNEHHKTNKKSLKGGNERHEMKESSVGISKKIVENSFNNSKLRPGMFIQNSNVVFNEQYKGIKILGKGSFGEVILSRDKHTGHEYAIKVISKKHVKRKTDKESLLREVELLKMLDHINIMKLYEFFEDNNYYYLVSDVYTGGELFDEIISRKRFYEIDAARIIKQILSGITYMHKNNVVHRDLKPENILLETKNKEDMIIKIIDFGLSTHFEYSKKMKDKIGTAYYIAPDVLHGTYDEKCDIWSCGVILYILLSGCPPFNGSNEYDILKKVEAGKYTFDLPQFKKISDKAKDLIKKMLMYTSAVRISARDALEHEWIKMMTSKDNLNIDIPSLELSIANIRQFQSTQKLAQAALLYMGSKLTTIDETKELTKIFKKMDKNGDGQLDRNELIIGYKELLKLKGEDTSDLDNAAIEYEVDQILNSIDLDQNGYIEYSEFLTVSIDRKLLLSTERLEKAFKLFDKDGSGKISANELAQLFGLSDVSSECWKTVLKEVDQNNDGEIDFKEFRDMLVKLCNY

Chain of Plasmodium falciparum protein kinase 6 (PK6, PF3D7_1337100) (Q8IDW1 1-305): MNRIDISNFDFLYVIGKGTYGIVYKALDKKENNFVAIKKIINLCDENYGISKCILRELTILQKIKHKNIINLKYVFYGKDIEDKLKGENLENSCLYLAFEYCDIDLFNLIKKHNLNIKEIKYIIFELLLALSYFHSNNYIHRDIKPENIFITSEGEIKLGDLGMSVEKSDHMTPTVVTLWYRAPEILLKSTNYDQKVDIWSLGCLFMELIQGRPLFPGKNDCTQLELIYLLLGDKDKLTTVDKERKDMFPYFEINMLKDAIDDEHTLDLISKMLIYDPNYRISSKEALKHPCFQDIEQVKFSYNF
Chain of Protein kinase 7 (PK7), Plasmodium falciparum 3D7 (PF3D7_0213400) (Q7YTF7 1-343): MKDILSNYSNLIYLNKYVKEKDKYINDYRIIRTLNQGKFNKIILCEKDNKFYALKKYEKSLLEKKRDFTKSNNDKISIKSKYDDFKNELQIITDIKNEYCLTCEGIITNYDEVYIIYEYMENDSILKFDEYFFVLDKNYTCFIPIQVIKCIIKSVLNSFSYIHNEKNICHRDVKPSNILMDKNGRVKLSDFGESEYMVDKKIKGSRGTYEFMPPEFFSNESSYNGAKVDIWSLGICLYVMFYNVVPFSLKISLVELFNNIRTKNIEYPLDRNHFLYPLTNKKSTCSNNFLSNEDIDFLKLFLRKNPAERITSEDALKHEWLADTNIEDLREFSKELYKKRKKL

As a reminder, the inhibition is the drop in the measured response relative to a control, in per cent. Regarding `O=C(Nc1ccccc1)Nc1ccc(-n2ccc(C(F)(F)F)n2)cc1`, the growth inhibition is 85% (active) in assay [1] and 95% (active) in assay [4]. Also, the results for the inhibition in assay [2] and in assay [3] were 15% and -5%, respectively. Besides, the outcome in assay [5], in assay [6], in assay [7] and in assay [8] was inactive.

Turning to `CC(Cc1ccc(C(=O)Nc2ccc(CC(C)NCCc3cccc(Cl)c3)cc2)cc1)NCCc1ccc(C(F)(F)F)cc1` (stereo not given), the growth inhibition was 88% (active) in assay [1] and 101% (active) in assay [4]. Moreover, the inhibition was 98% (active) in assay [2] and -4% in assay [3]. The result in assay [5], in assay [6], in assay [7] and in assay [8] was inactive.

As to `CC[C@H](NC(=O)c1c(CCCN2CCN(c3ccccc3)CC2)c(-c2ccccc2)nc2cc(O)ccc12)c1ccccc1`, the growth inhibition in assay [1] was 97% (active); in assay [4], 96% (active). For the same compound, the results for the inhibition in assay [2] and in assay [3] were 12% and 6%, respectively. Moreover, the result in assay [5], in assay [6], in assay [7] and in assay [8] was inactive.

For `COc1cc(C=CC(=O)N2CCN(Cc3cccc(C)c3)CC2)ccc1OCc1c(C)noc1C`, the growth inhibition in assay [1] is 95% (active); in assay [4], 86% (active). Besides, the inhibition in assay [2] was 8%; in assay [3], -4%. In addition, the outcome in assay [5], in assay [6], in assay [7] and in assay [8] was inactive.

`CCN1CCCC1CN(Cc1ccc(-c2ccc(C(F)(F)F)cc2)cc1)C(=O)Cn1c(CCc2cccc(F)c2F)nc(=O)c2ccccc21` (stereo not given): the growth inhibition in assay [1] is 51% (active); in assay [4], 94% (active). The inhibition in assay [2] was 40%; in assay [3], 2%. The result in assay [5], in assay [6], in assay [7] and in assay [8] was inactive.

In the case of `CCN(CC)c1nc(Nc2cc(C)ccc2C)nc(Nc2ccccc2O)n1`, the growth inhibition is 99% (active) in assay [1] and 101% (active) in assay [4]. The results for the inhibition in assay [2] and in assay [3] were -9% and 2%, respectively. For the same compound, the outcome in assay [5], in assay [6], in assay [7] and in assay [8] was inactive.

With `Cc1ccc(Nc2nc(NN=Cc3cccc(O)c3)nc(Nc3ccc([N+](=O)[O-])cc3)n2)cc1C`, the growth inhibition is 69% (active) in assay [1] and 101% (active) in assay [4]. Also, the figures for the inhibition in assay [2] and in assay [3] were -2% and 5%, respectively. Besides, the result in assay [5], in assay [6], in assay [7] and in assay [8] was inactive.

Take `CCN(CC)c1ccc(-c2nc3ncc(Cl)cc3[nH]2)cc1`: the growth inhibition in assay [1] and in assay [4] was 85% (active) each time. The inhibition is 16% in assay [2] and -5% in assay [3]. Besides, the outcome in assay [5], in assay [6], in assay [7] and in assay [8] was inactive.

Turning to `O=C1C(C2CCC(c3ccc(Cl)cc3)CC2)=C2OCC3COC2(O3)c2ccccc21` (stereo not given), the growth inhibition in assay [1] was 97% (active); in assay [4], 98% (active). For the same compound, the inhibition in assay [2] is 7%; in assay [3], -2%. In addition, the outcome in assay [5], in assay [6], in assay [7] and in assay [8] was inactive.

For `O=c1cc(NCCC(CNCc2ccc(Br)o2)NCc2cc(Br)cc(Br)c2)[nH]c2ccccc12` (stereo not given), the growth inhibition in assay [1] was 90% (active); in assay [4] it was 98% (active). For the same compound, the inhibition is 2% in assay [2] and 6% in assay [3]. Moreover, the outcome in assay [5], in assay [6], in assay [7] and in assay [8] was inactive.

With `CN(C)c1ccc(-c2csc(C(=O)NC3CCCCN(Cc4ccc(C(C)(C)C)cc4)C3)c2)cc1` (stereo not given), the growth inhibition in assay [1] is 55% (active); in assay [4] it was 84% (active). In addition, the inhibition is 17% in assay [2] and 4% in assay [3]. Further, the outcome in assay [5], in assay [6], in assay [7] and in assay [8] was inactive.

Consider `O=C(c1ccc(F)c2ccccc12)N1CCc2cc3nccc(N4CCN5CCC[C@H]5C4)c3cc21`, for which the figures for the growth inhibition in assay [1] and in assay [4] were 54% (active) and 90% (active), respectively. Besides, the results for the inhibition in assay [2] and in assay [3] were -8% and -5%, respectively. Further, the outcome in assay [5], in assay [6], in assay [7] and in assay [8] was inactive.

Take `Cc1cccnc1CNc1nccc2c(C)c(C)[nH]c12`: the values for the growth inhibition in assay [1] and in assay [4] were 28% and 100% (active), respectively. Further, the inhibition is 27% in assay [2] and 0% in assay [3]. Besides, the outcome in assay [5], in assay [6], in assay [7] and in assay [8] was inactive.

As to `COc1ccc(C(=O)N2CCc3cc4nccc(N5CCN6CCC[C@H]6C5)c4cc32)cc1`, the growth inhibition in assay [1] was 50% (active); in assay [4], 98% (active). Besides, the results for the inhibition in assay [2] and in assay [3] were 1% and -12%, respectively. In addition, the outcome in assay [5], in assay [6], in assay [7] and in assay [8] was inactive.

On to `CN1CCC(NCc2ccc(S(=O)(=O)Nc3ccc(Oc4cccc(Cl)c4)cc3)cc2)CC1`, for which the results for the growth inhibition in assay [1] and in assay [4] were 5% and 99% (active), respectively. Further, the inhibition in assay [2] is 47%; in assay [3], 0%. Further, the result in assay [5], in assay [6], in assay [7] and in assay [8] was inactive.

`CS(=O)(=O)c1ccc(-c2nc(NCC3CCCCC3)cc(C(F)(F)F)n2)cc1`: the figures for the growth inhibition in assay [1] and in assay [4] were 76% (active) and 83% (active), respectively. The inhibition was -9% in assay [2] and 2% in assay [3]. Besides, the outcome in assay [5], in assay [6], in assay [7] and in assay [8] was inactive.

`COCCNC(=O)C(CNC(=O)c1ccc2c(c1)OCO2)NC(=O)c1ccc(-c2ccccc2)cc1` (stereo not given): the results for the growth inhibition in assay [1] and in assay [4] were 3% and 90% (active), respectively. Moreover, the inhibition in assay [2] is 14%; in assay [3], 1%. Moreover, the outcome in assay [5], in assay [6], in assay [7] and in assay [8] was inactive.

Take `CN1CCN(c2cc(NC(=O)Nc3cccc(Cl)c3Cl)ccc2Cl)CC1`: the growth inhibition was 21% in assay [1] and 102% (active) in assay [4]. Also, the inhibition in assay [2] and in assay [3] was 2% throughout. The result in assay [5], in assay [6], in assay [7] and in assay [8] was inactive.

In the case of `CC(C)(C)c1ccc(CNC(=O)c2cc(CNC3CCNCC3)ccc2O)cc1`, the results for the growth inhibition in assay [1] and in assay [4] were 8% and 96% (active), respectively. The inhibition in assay [2] was 6%; in assay [3], 2%. For the same compound, the result in assay [5], in assay [6], in assay [7] and in assay [8] was inactive.

Regarding `O=C(NCC1CCN(CCN2CCC(c3cn(CCO)c4ccccc34)CC2)CC1)c1ccc(-c2ccc(C(F)(F)F)cc2)cc1`, the growth inhibition in assay [1] is 100% (active); in assay [4], 101% (active). Further, the inhibition in assay [2] was 100% (active); in assay [3], 0%. For the same compound, the outcome in assay [5], in assay [6], in assay [7] and in assay [8] was inactive.
